PubChem BioAssay (NCI)
Compounds without any hit were thinned out: in the full panel of roughly 83,000, 20% have a hit.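 Results are percent growth after 48 hours of single-concentration exposure. 100 means growth as in untreated cells, lower positive values show inhibition; negative values down to -100 show cell death.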 A number with no mark means an inactive call. The source made the active and inactive calls. Rule for the calls: active = growth percent below 10; inactive = the rest.

System: UACC-62 melanoma
Assay: NCI-60 one-dose screen, 48 h (100 = growth as untreated, 0 = no growth, -100 = all killed)
Conditions: 10 µM

| Structure (SMILES) | growth |
| --- | --- |
| Cc1ccc(C(=O)NCCCNc2nc(Nc3ccc(N4CCN(C)CC4)cc3)nc3ccsc23)cc1 | 24.1% |
| O=C(c1ccc(-n2c(=O)[nH]c3ccccc3c2=O)cc1)N1CCOCC1 | 92.9% |
| O=S(=O)(c1ccc(Cl)cc1)c1nc(-c2ccccc2)oc1S(=O)(=O)c1ccc(Cl)cc1 | 90.4% |
| Cc1ccc(C(C)C)cc1NC(=O)c1ccccc1N(C)C | 63.1% |
| COc1ccc2[nH]c(O)c(N=NC(=O)COc3ccc(NC(=O)Nc4ccc(Cl)c(Cl)c4)cc3)c2c1 | 14.4% |
| COc1cccc(-c2nn(-c3ccccc3)cc2-c2ccnc(NCCCNC(=O)Nc3ccc(F)cc3)c2)c1 | 11.4% |
| CN1CCN(c2ccc(Nc3nc(NCCCNC(=O)c4ccc(F)cc4)c4sccc4n3)cc2)CC1 | 63.7% |
| CC1(C)CC[C@]2(C(=O)Nc3ccccc3)CC[C@]3(C)C(=CC[C@@H]4[C@@]5(C)CC[C@H](N)C(C)(C)[C@@H]5CC[C@]43C)[C@H]2C1 | 115% |
| C[C@H]1[C@H](C)CC[C@]2(COC(=O)CCC(=O)NCC#CCN3CCNCC3)CC[C@]3(C)C(=CC[C@@H]4[C@@]5(C)CCCNC(C)(C)[C@@H]5CC[C@]43C)[C@H]12 | 46.7% |
| O=C(Nc1ccncc1)c1ccc(-n2c(=O)[nH]c3ccccc3c2=O)cc1 | 76.9% |
| Cc1ccc(C(C)C)cc1NC(=O)c1ccccc1O | 9.83% (active) |
| CCCS(=O)(=O)c1oc(-c2ccc(F)cc2)nc1S(=O)(=O)c1ccc(F)cc1 | 22% |
| CN(C)c1cccc2c(S(=O)(=O)Nc3cccc(-c4csc(NC(=O)CCCCCN5CCN(c6cc7c(cc6F)C(=O)N(C6CCC(=O)NC6=O)C7=O)CC5)n4)c3)cccc12 (stereo unspecified) | 83.1% |
| CC(=C(c1ccc(OCCN2CCCCC2)cc1)c1ccc(OCCN2CCCCC2)cc1)c1ccccc1 | -79% (active) |
| CC[C@@]1(O)C(=O)OCc2c1cc1n(c2=O)Cc2c-1nc1cc(F)c(C)c3c1c2[C@@H](N)CC3 | -78.1% (active) |
| O=C(Cn1cc(CSc2nnc3oc4ccccc4n23)nn1)Nc1cccc(Cl)c1 | 49.6% |

| Structure (SMILES) | growth |
| --- | --- |
| C=C(C)[C@@H]1CC[C@]2(C(=O)OC)CC[C@]3(C)[C@H](CC[C@@H]4[C@@]5(C)CC[C@H](N)C(C)(C)[C@@H]5CC[C@]43C)[C@@H]12 | -97.9% (active) |
| COc1ccc(-c2nc(S(=O)(=O)c3ccc(C)cc3)c(S(C)(=O)=O)o2)cc1 | -58.2% (active) |
| CCN1CCN(c2ccc(NC(=O)Nc3ccc(-c4cc(C(=O)NC(C)C)c5ncccc5n4)cc3)cc2C(F)(F)F)CC1 | -93.3% (active) |
| C=C[C@H]1[C@H](O[C@@H]2OC(CO)[C@@H](O)[C@H](O)C2OC(=O)c2c(O)cc(O)cc2-c2cccc(O)c2)OC=C2C(=O)OCC[C@H]21 (stereo partly specified) | 98% |
| COc1ccc(C(C)=C(c2ccc(OCCCN(C)C)cc2)c2ccc(OCCCN(C)C)cc2)cc1 | -96.6% (active) |
| CC1(C)CC[C@]23CC[C@]4(C)[C@H](CC[C@@H]5[C@@]6(C)CC[C@H](N)C(C)(C)[C@@H]6CC[C@]54C)[C@H]2[C@H]1OC3=O | -96.1% (active) |
| CCN1CCN(c2ccc(NC(=O)Nc3ccc(-c4cc(C(=O)NC)c5ncccc5n4)cc3)cc2C(F)(F)F)CC1 | -99% (active) |
| COc1ccc2[nH]c(O)c(N=NC(=O)c3cc(-c4ccc(C)cc4)nc4ccccc34)c2c1 | 96.5% |
| O=C(Cn1cc(CSc2nnc3oc4ccccc4n23)nn1)Nc1ccc(Br)cc1 | 49.8% |
| CN1CCN(c2ccc(Nc3nc(N4CCN(S(=O)(=O)c5ccc(F)cc5)CC4)c4sccc4n3)cc2)CC1 | -93.3% (active) |
| COc1ccccc1NCc1ccc(CO)n1-c1ccc(C)cc1 | 83.8% |
| CC(=C(c1ccc(OCCCN(C)C)cc1)c1ccc(OCCCN(C)C)cc1)c1ccccc1 | -99.3% (active) |
| CN1CCN(c2ccc(Nc3nc(NCCCNC(=O)c4ccccc4)c4sccc4n3)cc2)CC1 | 84.6% |
| CCCCCc1ccc(S(=O)(=O)N(C(C)=O)c2cc(-c3csc(N(C)C(C)=O)n3)ccc2N2CCN(C)CC2)cc1 | -88.2% (active) |
| C=C1CC[C@H](C(=C)C)[C@H]2C=C(C)C(=O)C3=C(C(=O)[C@@](C)(O)C3)[C@H]12 | -53.5% (active) |
